High-throughput results from PubChem BioAssay.
DRD3 agonist: activates the human D3 dopamine receptor; D3R DiscoveRx beta-arrestin cells, luminescence, 90 min; max activation, %; 0.58% of 410,000 active; AID 652048; in the data active means max activation above about 30%
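Agonist mode: compounds and dopamine controls were applied to plated cells for 90 min at 37 degrees C after an overnight attachment at 1500 cells/well. Luminescent read-out followed 30 - 60 minutes at room temperature with DiscoveRx detection reagent.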
TDP1 cell CPT: growth inhibition of DT40 Tdp1-/-;hTDP1 cells with camptothecin (screen for TDP1 inhibitors); chicken DT40 Tdp1-/-;hTDP1 cells + 20 nM CPT, ATP luminescence, 48 h; Potency, µM (doses to about 46.2 µM), hits mostly inhibitors; 12% of 420,000 active; further: nearly all actives have a fitted effect of over 55% in size
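Chicken DT40 Tdp1-/- cells complemented with human TDP1, 400 cells/well, exposed to compounds plus 20 nM camptothecin for at least 48 h at 37 C; viability read as ATP content by CellTiter-Glo luminescence.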
TDP1 cell noCPT: qHTS for Inhibitors of human tyrosyl-DNA phosphodiesterase 1 (TDP1): qHTS in cells in absence of CPT; Potency, µM (top dose mostly 46.2 µM), hits mostly inhibitors; AID 686978, 2013; DT40 Tdp1-/- hTDP1 cells, no CPT, ATP luminescence, 48 h; 15% of 420,000 active; further: nearly all actives have a fitted effect of over 55% in size
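Compound effects on proliferation are scored in DT40 Tdp1-/-;hTDP1 cells in the absence of CPT. ATP levels (CellTiter-Glo luminescence) are recorded after a ≥48 hr, 37 °C incubation.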
D3 antag: D3 dopamine receptor (human) antagonism; D3R cells, DiscoveRx beta-arrestin luminescence, antagonist mode; hits give low values; max response, negative = inhibition, %; 2.5% of 360,000 active; AID 652054; in the data active means max response below about -50%; inconclusive means no clear call, values can overlap the other calls
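Cells expressing the human receptor were seeded at 1500 cells/well, incubated overnight at 37 degrees C in 5% CO2, then exposed to library compounds with dopamine controls for 90 minutes at 37 degrees C before luminescent detection.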
IL1B secr inh: blocks inflammasome-driven IL-1 beta release | THP-1 LPS/ATP IL-1B secretion, AlphaLISA, 16 h; hits give low values | activity change, % at 57.5 µM | 4.7% of 360,000 active; in the data active means activity change below about -50%; inconclusive means mostly about -30% to -49%
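Secreted IL-1B measured by AlphaLISA bead assay after 16 h compound exposure of THP-1 cells; compounds (final up to 57.5 uM) added 1 h before LPS (250 ng/mL) and ATP (1.25 mM) stimulation; lower signal means less secretion.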
ClpP mod: qHTS Assay for Activators of ClpP. ATP-dependent Clp protease proteolytic subunit (Bacillus subtilis (strain 168)), P80244. purified B. subtilis ClpP, FRET peptide cleavage, 20 min. Potency, µM (highest dose often 57.5 µM). 1.9% of 340,000 active; active means well fitted falling curve with a large enough effect; inconclusive means small, poorly fitted or top-dose-only effect; inactive means no such curve, though single readings can be large or run the other way; further: the source files actives as falling curves though it sought activators and does not explain the sign; nearly all actives have a fitted effect of over 65% in size
Target sequence (P80244 whole entry, looked up): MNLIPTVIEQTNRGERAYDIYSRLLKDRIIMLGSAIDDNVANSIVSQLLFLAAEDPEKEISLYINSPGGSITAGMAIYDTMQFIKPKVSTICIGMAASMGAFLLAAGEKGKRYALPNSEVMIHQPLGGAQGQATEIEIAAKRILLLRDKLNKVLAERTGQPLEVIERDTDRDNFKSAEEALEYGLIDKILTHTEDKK
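FRET quenching reversal measured ClpP activation: 10 microg/mL B. subtilis ClpP at pH 8 with the FRET-FV decapeptide, read at 430 nm after 320 nm excitation. The 20-min minus 0-min signal was scaled between DMSO/no-enzyme wells and ADEP (5.8 microM final).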
Of the large screens only hits and unclear results are named; the others gave an inactive call. Shown are actives, neighbours in structure and some others; about 21% of the full set was active somewhere. Unless noted, the call rests on the fitted dose curve; in most records, active means well fitted inhibition curve with a large enough effect; inconclusive means small, poorly fitted or top-dose-only effect; inactive means flat fitted curve, though single readings scatter.

CCSC1=N/C(=C\C=C2/Oc3ccccc3N2CC)C(=O)S1	TDP1 cell noCPT inconclusive (no result: ClpP mod)
COc1cc(OC)cc(C(=O)N2CCCC(n3cc(C(=O)NCC(C)C)nn3)C2)c1 (centres undefined)	none (no result: DRD3 agonist, D3 antag, IL1B secr inh, ClpP mod)
COc1ccccc1-c1cc(C(=O)N/N=C\c2cn(C)nc2C)c2ccccc2n1	TDP1 cell CPT inconclusive, TDP1 cell noCPT 13µM
CC1(C)CC(Cc2ccc(C(=O)c3ccccc3)cc2)N(C(=O)OC(C)(C)C)N1 (centres undefined)	TDP1 cell CPT 6.5µM, TDP1 cell noCPT 4.1µM
CCCc1oc2ccc(NS(=O)(=O)c3ccc(OC)cc3)cc2c1C(=O)OCC	TDP1 cell CPT 1.84µM, TDP1 cell noCPT 1.16µM (no result: D3 antag, IL1B secr inh)
COC(=O)Nc1ccc(SCC(=O)c2ccc(Cl)cc2)cc1	TDP1 cell CPT inconclusive, TDP1 cell noCPT inconclusive, IL1B secr inh -62 (no result: ClpP mod)
COc1ccc2[nH]c(=O)c(CN(Cc3ccccc3)Cc3nnnn3CC3CCCO3)cc2c1 (centres undefined)	TDP1 cell CPT inconclusive, TDP1 cell noCPT inconclusive, ClpP mod 28µM
COc1cccc(NC(=O)C2CCC2)c1	none
O=C(OCc1c(Cl)nc2sccn12)c1cc2c(s1)CCCC2	TDP1 cell CPT 14.1µM, TDP1 cell noCPT inconclusive
Nc1c(S(=O)(=O)c2cccs2)c2nc3ccccc3nc2n1Cc1cccs1	TDP1 cell CPT inconclusive, TDP1 cell noCPT inconclusive, ClpP mod 32µM
CCC(C)c1c(O)nc(SCC(=O)N2CCCCCC2)[nH]c1=O (centres undefined)	IL1B secr inh -51 (no result: ClpP mod)
COc1cc(OC)cc(C(=O)NCC2Cc3cccc(-c4nc(C)cnc4C)c3O2)c1 (centres undefined)	none (no result: DRD3 agonist, D3 antag, IL1B secr inh, ClpP mod)
CCOC(=O)N1CCC(NC(=O)CSCc2nc(-c3ccc(OCC)cc3)oc2C)CC1	TDP1 cell CPT inconclusive, TDP1 cell noCPT inconclusive
CCOc1ccc2nc(N(CCN(CC)CC)C(=O)c3cccc([N+](=O)[O-])c3)sc2c1	TDP1 cell noCPT inconclusive (no result: ClpP mod)
CC(=O)N1CCSc2ccc(S(=O)(=O)Nc3ccccc3C)cc21	TDP1 cell CPT inconclusive, IL1B secr inh -57
COC(=O)[C@@]1(Cc2ccc(OC)cc2)[C@H]2c3cc(C(=O)N(C)C)n(Cc4ccc(OC(F)(F)F)cc4)c3C[C@H]2CN1C(=O)c1ccccc1	TDP1 cell CPT 20.6µM, TDP1 cell noCPT 20.6µM, IL1B secr inh -62.1
O=C(NCCc1ccccc1)C1(S(=O)(=O)c2ccc(Cl)cc2)CC1	none
O=C(CN1CCN(S(=O)(=O)c2ccc(Br)cc2)CC1)N/N=C/c1ccc(Cl)c([N+](=O)[O-])c1	TDP1 cell CPT inconclusive, TDP1 cell noCPT 18.4µM, D3 antag -70.2, IL1B secr inh -90.2
CC(=O)C(C(C)=O)C(c1ccccc1)c1nc2ccccc2[nH]c1=O (centres undefined)	none
CCOC(=O)C1CCN(C(=O)COc2ccc([N+](=O)[O-])cc2)CC1	TDP1 cell CPT inconclusive (no result: ClpP mod)
CC(C)Cn1c(N)c(C(=O)CSc2nnc(C3CC3)n2C2CC2)c(=O)n(C)c1=O	none
COc1cccc(Cn2c(=O)c(C)nc3cnc(OC)nc32)c1	none (no result: DRD3 agonist, D3 antag, IL1B secr inh, ClpP mod)
OC(c1ccccc1)c1nc(-c2cccc(F)c2)cs1 (centres undefined)	D3 antag -55
COCCN(C(=O)c1cc(Cl)nc2ccccc12)c1c(N)n(Cc2ccccc2)c(=O)[nH]c1=O	none
O=C(C[C@H]1C(=O)N(C2CCCCC2)C[C@@H]1Cc1ccccc1)Nc1ccccc1	TDP1 cell CPT inconclusive, TDP1 cell noCPT 16µM, IL1B secr inh inconclusive
Cc1ccc(C(=O)N2CCN(c3ccc([N+](=O)[O-])c(NCc4ccco4)c3)CC2)cc1	TDP1 cell CPT inconclusive, TDP1 cell noCPT 16µM
COc1ccc(C2=NN(c3nc(-c4ccc(CNC(C)=O)cc4)cs3)C(c3ccco3)C2)cc1 (centres undefined)	TDP1 cell CPT 21µM, TDP1 cell noCPT 18µM (no result: ClpP mod)
O=C1C2CCCN2C(=O)N1CCCN1CCN(c2cccc(Cl)c2)CC1 (centres undefined)	TDP1 cell noCPT inconclusive, D3 antag -50
COc1ccc(S(=O)(=O)N2CCC(C(=O)NC(C)CCc3ccccc3)CC2)cc1 (centres undefined)	none (no result: IL1B secr inh, ClpP mod)
NS(=O)(=O)c1ccc(NC(=O)Nc2ccccc2)cc1	none (no result: IL1B secr inh, ClpP mod)
